Screens deposited in PubChem BioAssay by Broad Institute.
aSyn 5UTR act: Activators working through SNCA 5'UTR binding (MLPCN); alpha-synuclein 5'UTR reporter, activators screen; activity score, % (tested at 7.5 µM), hits read low; hit rate 7.1% among 300,000; AID 1814; in the data active = activity score below about -60%
Active calls of the source: *. A selection follows.

SMILES | aSyn 5UTR act
Cc1cc(C)n2ncc(C(=O)Nc3ccc(Cl)c(Cl)c3)c2n1 | -106*
Cc1ccc(NC(=O)Nc2cccc(C)n2)c(C)c1 | -104*
CC(C)c1ccc(NC(=O)c2ccc(Br)o2)cc1 | -148*
O=C(N/N=C/c1ccc(OC(=O)c2ccccc2Cl)cc1)c1ccccn1 | -112*
Cc1cc(C)n(CCN(C)C(=O)CCc2nnc(CCC3CCCCC3)o2)n1 | -145*
O=C(Nc1ccc(NC(=O)c2ccco2)c(Cl)c1)c1ccc2c(c1)OCCO2 | -76*
CC(/C=C/c1ccco1)=N\NC(=O)CNc1ccc2ccccc2c1 | -70*
O=C(O)c1cc(N/N=C/c2ccc3c(c2)OCO3)ccc1Cl | -73*
C=CCN1C(=O)/C(=C/c2ccc(N(C)C)cc2)S/C1=N\c1nnc(CC)s1 | -65*
COc1ccc(CCC(=O)N2CCc3ccccc32)cc1 | -91*
Cc1ccc(NC(=O)c2cccc(Cl)c2)nc1 | -75*
CCc1nnc(NC(=O)c2ccc(S(=O)(=O)N(C)Cc3ccccc3)cc2)o1 | 63
Cc1c(C(=O)NC2=NCCS2)oc2ccccc12 | -62*
CCOc1cc(/C=C2\CN(C)C/C(=C\c3ccc(O)c(OCC)c3)C2=O)ccc1O | 96
Clc1nccnc1N/N=C/c1ccc(Br)cc1 | -106*
CC1=NN(C(N)=S)C(=O)C1N=Nc1ccc(C)c(Br)c1 (stereo unspecified) | -128*
COc1ccc(C(=O)Nc2ccc(SC(F)F)cc2)cc1 | -160*
O=c1cc(-c2ccccc2)[nH]c2ccccc12 | 68
Cc1cccc(N=C/C(C(=O)C(F)(F)F)=C(\O)c2ccco2)c1 | -167*
CCCSc1nsc(NC(=O)c2cccnc2OCC)n1 | -72*
COCCN(C(=O)c1ccccc1F)c1nnc(-c2ccc(OC)cc2)s1 | -73*
COc1ccccc1CNC(=O)CSc1ccccc1 | -100*
C#CCN1C(=O)S/C(=C\c2ccc(-c3ccc(Cl)c(C(=O)O)c3)o2)C1=O | -93*
O=C(Nc1ccn(Cc2ccccc2)n1)c1ccc2c(c1)OCO2 | -171*
O=C(NCCO)c1ccc2c3n(nc2c1)-c1ccc(Cl)cc1CO3 | -158*
SMILES | aSyn 5UTR act
O=C(/C=C/c1ccco1)Nc1cccc2cccnc12 | -168*
COc1ccc(/C(C#N)=C/c2ccccn2)cc1 | -172*
Cc1cc(C)c2c(=O)n(-c3ccccc3)[nH]c2n1 | -72*
Cc1ccc(/C=C/C(=O)NCc2cccs2)cc1 | -68*
COC(=O)c1ccc(CSc2nc(N)cc(N)n2)cc1 | -66*
CC(O)CN=c1cc(-c2ccccc2)oc2ccc(Cl)cc12 (stereo unspecified) | -239*
O=C(NOCc1ccccc1)c1ccccc1 | -92*
Cc1cc(C(=O)NC2Cc3ccccc3C2)c(C)o1 | -137*
COc1ccc(NCc2nnc(SCC(=O)c3ccc(OC)cc3)n2C)cc1 | -127*
S=c1[nH]nc(-c2cc3c(s2)-c2ccccc2CC3)o1 | -123*
O=C(N/N=C/c1cccc(F)c1)c1csc2c1CCCC2 | -144*
COc1cccc(-c2cc(C(=O)N3CCc4ccccc4C3)[nH]n2)c1 | -68*
CCOC(=O)c1cccc(NC(=O)c2cccs2)c1 | -65*
CSc1nc2sc3c(c2c(=O)n1C)CCC(C)C3 (stereo unspecified) | -165*
CC(C)=CC(=O)Nc1nnc(C(C)C)s1 | -119*
COc1cc2c(cc1NC(=O)C(C)Sc1ccc(C)cc1)oc1ccccc12 (stereo unspecified) | -109*
O=C(Cc1ccccc1)Nc1ccc(NC(=O)c2ccccc2)nc1 | -184*
C#CCn1c(=NC(=O)c2ccc(Br)s2)sc2cccc(OC)c21 | -113*
COc1ccc(C(=O)Nc2nc3ccccc3s2)cc1OC | -212*
COc1ccc(/C=C/C(=O)CCC(=O)O)cc1 | -78*
Cc1nc(NC(=O)c2ccc(Br)o2)ccc1Br | -151*
O=c1cccccc1NN=C1CCCCC1 | -69*
Cc1ccc(OCC(=O)NCc2ccccn2)c(Br)c1 | -104*
CC(C)CNC(=O)COCc1cc(-c2ccc3c(c2)OCO3)on1 | -77*
COc1cc(O)oc1C=Nc1ccc(C(F)(F)F)cc1 | -89*
SMILES | aSyn 5UTR act
COc1cccc(/C=C2\CCC(C3CCCC3)C2=O)c1 (stereo unspecified) | -99*
Fc1cc(Br)ccc1NC(=S)Nc1ccccc1 | -115*
O=C(NCC1CCCN(C(=O)c2cscn2)C1)c1ccccc1Cl (stereo unspecified) | -78*
COc1ccc(C(=O)/C=C/C(=O)N(CC(=O)NC2CCCCC2)Cc2cccs2)c(O)c1 | 71
CCn1cnc2cc(NCc3ccc(Br)cc3)ccc21 | -140*
CC(=O)Nc1ccc2nc(C3CC3)n(Cc3ccc(Cl)cc3)c(=O)c2c1 | -165*
C/C(=N/NC(=O)c1ccco1)c1cccc(NC(=O)c2ccc(C)s2)c1 | -143*
Cc1ccc(-n2c(C)nn(CCOc3ccccc3)c2=O)cc1 | -104*
O=C(Nc1cccc2cccnc12)c1ccc(Br)o1 | -97*
Cc1occc1-c1nnc(SCC(=O)Nc2nc(C(C)(C)C)cs2)o1 | -111*
COc1ccc(C2=NOC(C(=O)NCc3ccc(F)cc3)C2)cc1OC (stereo unspecified) | 82
CC(C)(C)C(=O)NC(=S)NNC(=O)c1ccc(-c2ccccc2)cc1 | 67
